Measured values as given in PubChem BioAssay (NCI).
About 83,000 compounds went through this panel and 20% of them were active in at least one assay; those are over-represented in the sample as a whole.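 The endpoint reported here, percent growth, reads 100 for growth as untreated, 0 for no net growth and -100 for all cells dead.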 The source made the active and inactive calls. Rule for the calls: active = growth percent below 10; inactive = the rest.

What was measured:
Experiment in all cases: NCI-60 one-dose screen, 48 h (100 = growth as untreated, 0 = no growth, -100 = all killed)
Conditions in all cases: 10 µM unless noted
NCI-H23 lung = test system: NCI-H23 lung
NCI-H226 lung = test system: NCI-H226 lung
NCI-H322M lung = test system: NCI-H322M lung
HOP-62 NSCLC = test system: HOP-62 NSCLC
NCI-H460 lung = test system: NCI-H460 lung
HOP-92 NSCLC = test system: HOP-92 NSCLC
NCI-H522 lung = test system: NCI-H522 lung
A549/ATCC NSCLC = test system: A549/ATCC NSCLC
786-0 renal = test system: 786-0 renal
COLO 205 colon = test system: COLO 205 colon
DU-145 prostate = test system: DU-145 prostate
K-562 leukemia = test system: K-562 leukemia
MALME-3M melanoma = test system: MALME-3M melanoma
MDA-MB-231 breast = test system: MDA-MB-231 breast
RXF 393 renal = test system: RXF 393 renal
SF-268 CNS = test system: SF-268 CNS
SF-295 CNS = test system: SF-295 CNS
SF-539 CNS = test system: SF-539 CNS
UACC-257 melanoma = test system: UACC-257 melanoma
M14 melanoma = test system: M14 melanoma

Measured: growth

O=C(CC1(O)C(=O)N(Cc2ccccc2)c2ccc(F)cc21)c1ccc(C(=O)NCC2CCC3(CC2)OOC2(CCCCC2)OO3)cc1 (stereo not given)
active: NCI-H23 lung -70.8% | NCI-H226 lung -43.2% | HOP-62 NSCLC -56.6% | NCI-H460 lung -51.8% | HOP-92 NSCLC -71.8% | NCI-H522 lung -43.1% | A549/ATCC NSCLC -52.4% | 786-0 renal -67% | COLO 205 colon -63.3% | DU-145 prostate -94.3% | K-562 leukemia -42.7% | MALME-3M melanoma -69.2% | MDA-MB-231 breast -74% | RXF 393 renal -80.4% | SF-268 CNS -60.3% | SF-295 CNS -14.1% | SF-539 CNS -84.8% | UACC-257 melanoma -2.89%
inactive: NCI-H322M lung 50.1% | M14 melanoma 15.3%

CCOc1ccc(/C=C/[N+](=O)[O-])cc1
inactive: NCI-H23 lung 87.8% | NCI-H226 lung 81.4% | NCI-H322M lung 98.5% | HOP-62 NSCLC 110% | NCI-H460 lung 98.2% | HOP-92 NSCLC 76.6% | NCI-H522 lung 96.8% | A549/ATCC NSCLC 78.8% | 786-0 renal 92.4% | COLO 205 colon 94.1% | DU-145 prostate 99.3% | K-562 leukemia 69% | MALME-3M melanoma 106% | MDA-MB-231 breast 92.8% | RXF 393 renal 16.9% | SF-268 CNS 98.9% | SF-295 CNS 82.5% | SF-539 CNS 39% | UACC-257 melanoma 85.5% | M14 melanoma 54.5%

Brc1ccc2c(c1)c(-c1nc(-c3c[nH]c4ncccc34)cs1)cn2CCN1CCCCC1
active: K-562 leukemia -15.7%
inactive: NCI-H23 lung 89% | NCI-H226 lung 80% | NCI-H322M lung 65.6% | HOP-62 NSCLC 88.7% | NCI-H460 lung 67.4% | HOP-92 NSCLC 37.1% | NCI-H522 lung 68.8% | A549/ATCC NSCLC 67.5% | 786-0 renal 53% | COLO 205 colon 37.7% | DU-145 prostate 82.6% | MALME-3M melanoma 100% | MDA-MB-231 breast 62.1% | RXF 393 renal 60.4% | SF-268 CNS 75.9% | SF-295 CNS 91.5% | SF-539 CNS 87.3% | UACC-257 melanoma 96.7% | M14 melanoma 15.8%

CC(=O)[C@H]1CC[C@H]2[C@@H]3CC[C@H]4C[C@H](N)CC[C@]4(C)[C@H]3CC[C@]12C
active: HOP-92 NSCLC 7.56%
inactive: NCI-H23 lung 86.7% | NCI-H226 lung 95.7% | NCI-H322M lung 107% | HOP-62 NSCLC 77.1% | NCI-H460 lung 79.9% | NCI-H522 lung 77.3% | A549/ATCC NSCLC 66.4% | 786-0 renal 60.7% | COLO 205 colon 49.3% | DU-145 prostate 92.2% | K-562 leukemia 56% | MALME-3M melanoma 82.9% | MDA-MB-231 breast 72.7% | RXF 393 renal 66.8% | SF-268 CNS 92% | SF-295 CNS 99.6% | SF-539 CNS 84.6% | UACC-257 melanoma 55.2% | M14 melanoma 68.3%
